Bioassay records (PubChem)
IP6K1 inhibitor = inhibitors of human IP6K1. Q92551. IP6K1 kinase, ADP-Glo luminescence, 2 h; active compounds read low. activity change, % (series mostly up to about 58 µM). hit rate 0.81% among 140,000. AID 1645851; in the data active = activity change below about -25%
Target sequence (Q92551 whole entry, looked up): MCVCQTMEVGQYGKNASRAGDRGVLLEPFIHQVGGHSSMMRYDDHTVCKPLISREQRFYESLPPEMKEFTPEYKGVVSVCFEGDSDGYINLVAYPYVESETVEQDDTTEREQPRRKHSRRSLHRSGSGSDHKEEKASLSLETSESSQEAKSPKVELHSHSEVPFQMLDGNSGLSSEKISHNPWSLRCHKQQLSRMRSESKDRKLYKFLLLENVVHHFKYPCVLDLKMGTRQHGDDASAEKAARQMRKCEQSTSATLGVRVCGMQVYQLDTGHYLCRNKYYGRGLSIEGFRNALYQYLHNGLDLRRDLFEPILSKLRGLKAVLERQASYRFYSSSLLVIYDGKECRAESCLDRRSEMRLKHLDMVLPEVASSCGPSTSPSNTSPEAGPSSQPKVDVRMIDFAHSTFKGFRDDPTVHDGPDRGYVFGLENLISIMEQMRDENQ
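ADP-Glo luminescence measures ADP made by human IP6K1 during a 2 h RT reaction with ATP/IP6 (mix at 1.3 mM/130 uM); top library doses 57.5 and 19.1 uM final.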
KDM5B inhibitor = blocks human KDM5B histone demethylase activity. Q9UGL1. KDM5B demethylase, FDH-coupled NADH fluorescence (FDH is formaldehyde dehydrogenase). Potency, µM (series often up to 57.7 µM), usual class: inhibitors. hit rate 2.6% among 220,000. AID 1347165; also: nearly all actives have a fitted effect of over 70% in size
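KDM5BΔAP (200 nM final) in 50 mM HEPES pH 7.5, 0.01% Tween-20 was preincubated 10 min at RT with compound over a concentration range. Substrate mix (H3K4me3 12.5 µM, α-KG 25 µM, Fe²⁺, ascorbate, NAD⁺, FDH) was added, and NADH fluorescence change over 30 min gave dose-response curves.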
IP6K1 conf = human IP6K1 inhibition, confirmatory; shares compounds with IP6K1 inhibitor; recombinant IP6K1 kinase, ADP-Glo luminescence, 2 h; Potency, µM (highest dose often 49 µM), most hits filed as inhibitors; hit rate 13% among 1,200; also: nearly all actives have a fitted effect of over 65% in size
Hits are given with their value; . = inactive; ? = inconclusive; / = no result shown; ! = not active in a repeat. This is a sample that favours compounds with a hit; in the whole collection about 2.8% have one here. Unless noted, calls follow the shape of the dose curve; as a rule, active = well fitted inhibition curve with a large enough effect; inconclusive = small, poorly fitted or top-dose-only effect; inactive = no such curve, though single readings can be large or run the other way.

SMILES | IP6K1 inhibitor | KDM5B inhibitor | IP6K1 conf
O=C(Nc1cc(-c2ccccn2)nn1-c1ccccc1)c1cccc(Cl)c1 | . | / | /
N#C/C(=C\c1cc(Br)c(O)c(Br)c1)c1nc2ccccc2c(=O)[nH]1 | -29 | ? | 1.8µM
Cc1ccccc1OCC(=O)N1CCc2c(nc3cc(-c4ccccc4Cl)[nH]n3c2=O)C1 | . | . | /
CN1CC[C@@H](c2c(O)cc(O)c3c(=O)cc(-c4ccccc4Cl)oc23)[C@@H](O)C1 | / | / | ?
O=C(Cc1cccc(Cl)c1)N[C@@H]1CN(c2ncccn2)C[C@H]1CO | . | ? | /
COCCNc1ncnc2c1CN(C1CCCC1)C(=O)CN2C | . | ? | /
O=C(NCCc1ccc(Cl)cc1)C1CCCN(c2nccc(Nc3ccccc3F)n2)C1 (configuration not stated) | . | / | /
CC(C)Cc1nc(CN(C)C(=O)c2cccc(CCC(C)(C)O)c2)no1 | -32 | . | .
O=C(c1ccccc1)N1CCCN(c2ccnc3ccnn23)CC1 | -26 | / | .
CNC(=O)c1cc(C2CC2)nc2c1c(C1CCCN(C(=O)c3ccc(OC)cc3)C1)nn2C (configuration not stated) | . | / | /
COc1ccc(OCC(O)CN2CCC(=O)N(CC3CC3)Cc3cc(F)ccc32)cc1 (configuration not stated) | . | / | /
O=C(Cc1c[nH]c2ncc(-c3ccccc3)cc12)N1CCCC1 | . | ? | /
CN1CCN(c2cc(=O)c3ccnc(N4CCN(c5ccccn5)CC4)c3o2)CC1 | -26 | . | .
Cc1nnc(NC(=O)c2ccc3c(ccn3C)c2)s1 | / | . | /
NC1=NC(c2c[nH]c3ccc(F)cc23)n2c(nc3ccccc32)N1 (configuration not stated) | / | . | /
FC(F)(F)c1ccc2nc([C@H]3CCN(Cc4ncc[nH]4)C3)[nH]c2c1 | . | ? | /
COc1ncccc1-c1cnc2[nH]cc(CC(=O)Nc3cccnc3)c2c1 | . | ? | /
O=C(NC1CC1)C1CC(=O)N(c2n[nH]c3cccc(F)c23)C1 (configuration not stated) | . | . | /
O=C(NCCN1CCOCC1)c1nc2sccn2c1-c1cccnc1 | . | / | /
O=C(O)c1ccc(-c2c[nH]c3ncc(-c4ccccc4)cc23)cc1C1CCCC1 | / | / | ?
CN1C[C@@H](NC(=O)Nc2ccccc2)C[C@H]1c1nc(-c2ccccc2)no1 | -25 | 35µM | ?
O=C(O)C(c1c[nH]c2ccc(Br)cc12)N1CCN(Cc2cccs2)CC1 (configuration not stated) | / | . | /
COc1cc2ncnc(Nc3cccc(O)c3)c2cc1OC | . | / | /
CC(C)c1nc(CNC(=O)c2ccc(N3CCCC(C(N)=O)C3)nc2)no1 (configuration not stated) | . | . | /
COCCN(Cc1cccs1)S(=O)(=O)c1cc(-c2cc(C)no2)ccc1C | -33 | . | ?
SMILES | IP6K1 inhibitor | KDM5B inhibitor | IP6K1 conf
COC(=O)Cn1c(CN2CCN(c3cc(Cl)ccc3C)CC2)nc2c1c(=O)n(C)c(=O)n2C | / | . | /
COc1ccccc1Cn1c(=O)c(C(=O)NCCc2ccc(F)cc2)nc2cccnc21 | . | / | /
Cc1c(C)n(Cc2ccc(-c3ccccc3C(=O)O)cc2)c2ccc(C(=O)N[C@@H](C)c3ccc([N+](=O)[O-])cc3)cc12 | -27 | / | ?
O=C(O)c1cc(-c2ccccc2CO)cc(S(=O)(=O)N2CCCCCC2)c1 | -30 | . | .
Nc1cccc(-c2ccc(N3CCOCC3)nn2)c1 | -30 | . | ?
O=C(O)c1cc(-c2ccc(Cl)c(Cl)c2)nc2ccccc12 | / | . | /
O=c1cc(-c2ccncc2)oc2c(-c3ccccc3O)nccc12 | . | . | /
Cc1ccc(S(=O)(=O)c2nc(-c3ccco3)oc2SCc2ccc(F)cc2)cc1 | -28 | ? | .
Nc1nccc(N2CCC3(CCC(=O)N(CC4CCCO4)C3)CC2)n1 (configuration not stated) | . | . | /
COCCNC(=O)c1ccc2c(=O)n(CCc3ccccc3)c(SCC(=O)CC(=O)OC)nc2c1 | -25 | . | .
O=C(O)CCCNc1cc(N2CCN(C3CCCCC3)CC2)c2noc3c2c1C(=O)c1ccccc1-3 | -34 | ? | ?
CCc1nc2c(=O)n(CC(=O)N3CCC(Cc4ccccc4)CC3)nc(C)c2s1 | . | . | /
CC(=O)N(Cc1ccccc1)Cc1cc2cccc(C)c2[nH]c1=O | / | . | /
O=C1CC(c2noc(-c3ccc4c(c3)OCO4)n2)CN1c1ccc(F)c(Cl)c1 (configuration not stated) | . | ? | /
c1ccc(Oc2ccc(Nc3ncc(-c4cncnc4)c4c3OCC4)cc2)cc1 | . | ? | /
CCn1c2c(c(=O)n3ncc(C(=O)Nc4ccc(C(=O)OC)cc4)c13)CN(Cc1ccc(OC)cc1)CC2 | -35 | ? | .
CC(C)(Oc1ccc(Cl)cc1)C(=O)Nc1cc(C(C)(C)C)no1 | / | . | /
CCn1ccnc1CN(C)C(=O)c1cc(-c2cnc(C)nc2)nc2cc(F)ccc12 | . | . | /
COc1ccccc1-c1cc2c(ccn2C(C)C)c(C(=O)NCc2c(C)cc(C)[nH]c2=O)n1 | . | ? | /
O=C(c1ccc2nnc(-c3ccc(Cl)cc3)n2c1)N1CCN(Cc2ccccc2)CC1 | . | / | /
CC(=O)N1C=Cc2ccccc2C1CC(=O)Nc1ccc(S(=O)(=O)N2CCCCCC2)cc1 (configuration not stated) | / | . | /
Cc1cc(Cl)c(CO)c(Cl)n1 | / | . | /
